Test results as given in PubChem BioAssay (EPA / NIEHS).
Records with an inconclusive call do not appear. Active and inactive are the calls of the source. Rule for the calls, unless noted: active = hit-call score of the fitted dose curve at least 0.9, where 1 is the maximum; inactive = score below 0.9.

Tests used:
[1] = biological target: Peroxisome proliferator-activated receptor gamma (Homo sapiens) (UniProt P37231); assay: OT_PPARg_PPARgSRC1_0480: Odyssey Thera (OT) 8-hour Protein-Complementation Assay for Peroxisome Proliferator-activated Receptor Gamma / SRC-1 Co-activator (AID 2283387; active = hit-call score of the fitted dose curve at least 0.9, where 1 is the maximum;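 note: nuclear to cytoplasmic split Venus YFP fluorescence ratio reporting PPARg SRC-1 interaction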)
Procedure, shortened: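 Read-out: 488 nm N/C fluorescence ratio from complemented Venus YFP fragments, ≥350 cells per image, gain-of-signal fitted against DMSO baseline. Fusions of PPARg/SRC-1 with IFP1/IFP2 expressed transiently in HEK293T; compounds applied 8 h.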

[2] = biological target: Peroxisome proliferator-activated receptor gamma (Homo sapiens) (UniProt P37231); assay: OT_PPARg_PPARgSRC1_1440: Odyssey Thera (OT) 24-hour Protein-Complementation Assay for Peroxisome Proliferator-activated Receptor Gamma/ SRC-1 Co-activator (AID 2283388; active = hit-call score of the fitted dose curve at least 0.9, where 1 is the maximum;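 note: nuclear to cytoplasmic ratio of reconstituted Venus YFP fluorescence in fixed imaged cells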)
Procedure, shortened: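 Transient HEK293T, YFP fragments 1-158/159-239 (mutant IFP1/IFP2) fused to PPARg/SRC-1; 24 h dosing; fix 4% formaldehyde, Draq5; Opera imaging 488/635 nm; N/C ratio, gain vs DMSO.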

[3] = read-out: Tumor necrosis factor receptor superfamily member 6 (Homo sapiens) (UniProt P25445); assay: LTEA_HepaRG_FAS: Life Technologies and Expression Analysis (LTEA) Assay for Fas cell surface death receptor (FAS) using HepaRG (AID 2283447); conditions: mRNA level, 48 h; actives raise or lower the signal
Procedure, shortened: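 FAS transcript level was measured by TaqMan qRT-PCR against three housekeeping genes after 48 h chemical exposure. Cells were HepaRG, 0.5% DMSO vehicle, with a top concentration of 100 uM and half-log dilutions over eight points, in duplicate.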

[4] = read-out: Fatty acid synthase (Homo sapiens) (UniProt P49327); assay: LTEA_HepaRG_FASN: Life Technologies and Expression Analysis (LTEA) Assay for Fatty Acid Synthase (FASN) using HepaRG (AID 2283448); conditions: mRNA level, 48 h; actives raise or lower the signal
Procedure, shortened: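 In human HepaRG cultures, 48 h chemical exposure (up to 100 uM, 0.5% DMSO) preceded TaqMan qRT-PCR of FASN.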

[5] = read-out: Cyclin D2 (CCND2), CCND2 (gene 894); assay: LTEA_HepaRG_CCND2: Life Technologies and Expression Analysis (LTEA) Assay for Cyclin D2 (CCND2) using HepaRG (AID 2283449); conditions: mRNA level, 48 h; actives raise or lower the signal
Procedure, shortened: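 CCND2 transcript levels, quantified by qRT-PCR and normalised to three housekeeping genes, were fitted bidirectionally against 0.5% DMSO. HepaRG cultures were dosed 48 h in duplicate with an 8-point half-log series up to 100 uM.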

[6] = read-out: Cyclin Dependent Kinase Inhibitor 1A (CDKN1A), CDKN1A (gene 1026); assay: LTEA_HepaRG_CDKN1A: Life Technologies and Expression Analysis (LTEA) Assay for Cyclin Dependent Kinase Inhibitor 1A (CDKN1A) using HepaRG (AID 2283450); conditions: mRNA level, 48 h; actives raise or lower the signal
Procedure, shortened: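 Cryopreserved HepaRG cells were plated and cultured 48 h, then switched to serum-free induction medium. Chemicals (eight half-log concentrations, top 100 uM, 0.5% DMSO) were applied for 48 h. Lysates underwent qRT-PCR for CDKN1A with housekeeping normalization.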

[7] = read-out: Cyclin D1 (CCND1), CCND1 (gene 595); assay: LTEA_HepaRG_CCND1: Life Technologies and Expression Analysis (LTEA) Assay for Cyclin D1 (CCND1) using HepaRG (AID 2283451); conditions: mRNA level, 48 h; actives raise or lower the signal;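 for AC50: differentiated human HepaRG liver cells in serum-free induction medium; TaqMan qRT-PCR transcript level normalised to ACTB GAPDH and POLR2A housekeeping genes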
Procedure, shortened: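 Human liver HepaRG line; 48 h dosing, 8 conc. ≤100 uM, 0.5% DMSO; TaqMan qRT-PCR mRNA, 3 housekeeping genes; bidirectional curve fit vs DMSO.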

[8] = read-out: catalase (CAT), CAT (gene 847); assay: LTEA_HepaRG_CAT: Life Technologies and Expression Analysis (LTEA) Assay for catalase (CAT) using HepaRG (AID 2283452); conditions: mRNA level, 48 h; actives raise or lower the signal;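 for AC50: TaqMan qRT-PCR signal normalized to ACTB GAPDH and POLR2A housekeeping genes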
Procedure, shortened: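 Expression of CAT was quantified by TaqMan qRT-PCR with ACTB/GAPDH/POLR2A normalization after 48 h chemical exposure of HepaRG. Eight-point half-log series, top 100 uM, in 0.5% DMSO; gain or loss fitted against vehicle.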

[9] = read-out: flavin-containing dimethylaniline monooxygenases 3 (FMO3), FMO3 (gene 2328); assay: LTEA_HepaRG_FMO3: Life Technologies and Expression Analysis (LTEA) Assay for flavin-containing dimethylaniline monooxygenases 3 (FMO3) using HepaRG (AID 2283453); conditions: mRNA level, 48 h; actives raise or lower the signal;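 for AC50: differentiated human HepaRG liver cells in serum-free induction medium; FMO3 transcript by TaqMan qRT-PCR normalized to ACTB GAPDH and POLR2A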
Procedure, shortened: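 Eight-point concentration-response in serum-free HepaRG cultures (top 100 uM, 0.5% DMSO, 48 h). Read-out: FMO3 mRNA level normalized to three endogenous control genes, fitted bidirectionally versus vehicle.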

[10] = CEETOX_H295R_11DCORT: CeeTox H295R High-throughput Steroidogenesis Assay for 11-Deoxycortisol (11DCORT) (AID 2283432); conditions: actives raise or lower the signal
Procedure, shortened: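 H295R cells; 10 uM forskolin prestim 48 h; compound in 0.1% DMSO 48 h; media extracted with MTBE; 11-deoxycortisol by LC-MS/MS, 7-point standard curve; gain/loss vs DMSO baseline; viability by MTT in same wells.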

[11] = CEETOX_H295R_OHPREG: CeeTox H295R High-throughput Steroidogenesis Assay for OH-Pregnenolone (OHPREG) (AID 2283434); conditions: actives raise or lower the signal
Procedure, shortened: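 Secreted 17alpha-hydroxypregnenolone measured by HPLC-MS/MS after liquid-liquid extraction. Human adrenal H295R cells received 48 h forskolin (10 uM) stimulation before 48 h chemical exposure at 0.1% final DMSO; MTT viability in same wells; bidirectional fit against DMSO.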

[12] = CEETOX_H295R_OHPROG: CeeTox H295R High-throughput Steroidogenesis Assay for OH-Progesterone (OHPROG) (AID 2283435); conditions: actives raise or lower the signal
Procedure, shortened: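 Human adrenocortical H295R cells, passage 10 or lower, were treated with chemical for 48 h after forskolin priming, and hormone output in the medium was quantified by LC-MS/MS.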

[13] = CEETOX_H295R_CORTIC: CeeTox H295R High-throughput Steroidogenesis Assay for Corticosterone (CORTIC) (AID 2283437); conditions: actives raise or lower the signal
Procedure, shortened: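 Medium corticosterone was quantified by tandem mass spectrometry following 48 hours of chemical exposure (0.1% DMSO) in human H295R cells previously stimulated 48 hours with 10 uM forskolin. Viability checked by MTT; chemicals diluted and retested when viability fell below 70%.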

[14] = CEETOX_H295R_CORTISOL: CeeTox H295R High-throughput Steroidogenesis Assay for Cortisol (AID 2283438); conditions: actives raise or lower the signal;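 note: cortisol secreted into medium quantified by LC-MS/MS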
Procedure, shortened: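 Steroidogenesis in H295R, per modified OECD 456: 48 h forskolin (10 uM), then 48 h exposure, 0.1% DMSO. Cortisol by extraction and tandem MS; viability by MTT (570/650 nm); cytotoxic chemicals diluted and re-tested.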

[15] = CEETOX_H295R_DOC: CeeTox H295R High-throughput Steroidogenesis Assay for DOC (AID 2283439); conditions: actives raise or lower the signal
Procedure, shortened: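 H295R, fsk 10 uM ×48 h pre, cmpd ×48 h (0.1% DMSO). Media → MTBE extr. → LC-MS/MS, DOC. Bidirectional fit vs DMSO; MTT viability same wells, re-test diluted if <70%.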

[16] = CEETOX_H295R_PROG: CeeTox H295R High-throughput Steroidogenesis Assay for Progesterone (PROG) (AID 2283442); conditions: actives raise or lower the signal
Procedure, shortened: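 Adrenal H295R line, forskolin-stimulated (10 uM, 48 h) before dosing. 48 h exposure, 0.1% DMSO vehicle. Secreted progesterone by reverse-phase HPLC with ESI+ MS/MS quantification; DMSO-normalised bidirectional curve fit.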

Measured: AC50

Fatty acid synthase (Homo sapiens), sequence (P49327 whole entry, looked up): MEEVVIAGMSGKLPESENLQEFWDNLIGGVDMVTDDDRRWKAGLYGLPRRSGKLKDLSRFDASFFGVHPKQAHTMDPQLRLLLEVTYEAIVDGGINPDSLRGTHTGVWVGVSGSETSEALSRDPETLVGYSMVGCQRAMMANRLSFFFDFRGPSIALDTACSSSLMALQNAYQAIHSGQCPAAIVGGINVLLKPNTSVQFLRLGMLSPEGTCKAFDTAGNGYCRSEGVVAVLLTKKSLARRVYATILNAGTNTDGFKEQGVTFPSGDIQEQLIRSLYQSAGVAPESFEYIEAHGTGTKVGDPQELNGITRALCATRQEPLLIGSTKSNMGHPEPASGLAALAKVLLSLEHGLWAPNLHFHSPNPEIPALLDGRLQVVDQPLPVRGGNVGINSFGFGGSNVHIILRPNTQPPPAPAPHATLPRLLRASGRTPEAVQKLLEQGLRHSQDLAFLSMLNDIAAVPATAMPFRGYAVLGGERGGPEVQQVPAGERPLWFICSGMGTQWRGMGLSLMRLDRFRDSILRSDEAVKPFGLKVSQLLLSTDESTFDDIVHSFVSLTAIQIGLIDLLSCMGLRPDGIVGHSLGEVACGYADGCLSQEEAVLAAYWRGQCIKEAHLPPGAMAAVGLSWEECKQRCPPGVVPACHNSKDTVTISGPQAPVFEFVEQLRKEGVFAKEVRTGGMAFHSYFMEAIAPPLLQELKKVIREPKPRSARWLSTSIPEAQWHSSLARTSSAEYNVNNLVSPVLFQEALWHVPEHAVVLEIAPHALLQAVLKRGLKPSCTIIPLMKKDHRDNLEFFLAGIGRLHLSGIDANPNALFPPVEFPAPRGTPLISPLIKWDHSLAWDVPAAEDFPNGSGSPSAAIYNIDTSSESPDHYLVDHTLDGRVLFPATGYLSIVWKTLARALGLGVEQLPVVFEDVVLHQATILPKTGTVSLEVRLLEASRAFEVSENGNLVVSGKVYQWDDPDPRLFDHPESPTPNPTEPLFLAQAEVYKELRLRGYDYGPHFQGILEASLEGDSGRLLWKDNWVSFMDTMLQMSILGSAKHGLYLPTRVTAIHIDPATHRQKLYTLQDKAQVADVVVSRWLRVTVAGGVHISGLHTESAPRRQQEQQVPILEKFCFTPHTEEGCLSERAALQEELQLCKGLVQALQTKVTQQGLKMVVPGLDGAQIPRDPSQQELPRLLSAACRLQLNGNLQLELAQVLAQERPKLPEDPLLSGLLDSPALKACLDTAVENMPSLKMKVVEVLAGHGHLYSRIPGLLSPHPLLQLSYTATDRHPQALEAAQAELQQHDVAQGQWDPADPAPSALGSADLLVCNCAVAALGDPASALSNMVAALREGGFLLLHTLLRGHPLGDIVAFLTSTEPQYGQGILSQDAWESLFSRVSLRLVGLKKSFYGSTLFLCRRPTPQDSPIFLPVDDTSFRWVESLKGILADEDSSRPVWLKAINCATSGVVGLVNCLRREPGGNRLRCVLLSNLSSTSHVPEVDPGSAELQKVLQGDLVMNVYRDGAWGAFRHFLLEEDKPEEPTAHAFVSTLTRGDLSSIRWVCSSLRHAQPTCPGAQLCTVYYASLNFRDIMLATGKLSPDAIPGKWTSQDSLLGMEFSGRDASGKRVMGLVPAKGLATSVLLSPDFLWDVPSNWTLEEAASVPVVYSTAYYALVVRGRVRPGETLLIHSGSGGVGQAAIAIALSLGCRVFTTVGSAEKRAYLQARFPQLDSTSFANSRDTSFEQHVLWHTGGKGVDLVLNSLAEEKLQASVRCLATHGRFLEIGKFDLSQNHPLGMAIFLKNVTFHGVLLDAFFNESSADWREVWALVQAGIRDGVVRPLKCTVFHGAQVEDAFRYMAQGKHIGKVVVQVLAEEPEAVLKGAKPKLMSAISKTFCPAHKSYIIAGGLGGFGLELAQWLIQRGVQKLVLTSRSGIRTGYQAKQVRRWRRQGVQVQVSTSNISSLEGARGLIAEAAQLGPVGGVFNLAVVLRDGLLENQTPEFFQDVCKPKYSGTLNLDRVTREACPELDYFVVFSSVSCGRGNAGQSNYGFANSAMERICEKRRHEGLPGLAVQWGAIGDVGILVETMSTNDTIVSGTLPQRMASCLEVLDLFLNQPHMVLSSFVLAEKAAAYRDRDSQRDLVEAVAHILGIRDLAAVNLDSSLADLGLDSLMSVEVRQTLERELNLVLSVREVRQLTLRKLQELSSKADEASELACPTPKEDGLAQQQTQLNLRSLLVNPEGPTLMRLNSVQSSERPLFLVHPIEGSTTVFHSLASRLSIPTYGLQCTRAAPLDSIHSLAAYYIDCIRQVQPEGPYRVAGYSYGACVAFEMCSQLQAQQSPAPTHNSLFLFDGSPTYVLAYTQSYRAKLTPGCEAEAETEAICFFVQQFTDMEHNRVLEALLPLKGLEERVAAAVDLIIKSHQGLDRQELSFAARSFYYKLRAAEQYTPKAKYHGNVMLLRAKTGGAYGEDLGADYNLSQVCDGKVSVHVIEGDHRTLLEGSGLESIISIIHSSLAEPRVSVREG
Peroxisome proliferator-activated receptor gamma (Homo sapiens), sequence (P37231 whole entry, looked up, the tested form may be a part): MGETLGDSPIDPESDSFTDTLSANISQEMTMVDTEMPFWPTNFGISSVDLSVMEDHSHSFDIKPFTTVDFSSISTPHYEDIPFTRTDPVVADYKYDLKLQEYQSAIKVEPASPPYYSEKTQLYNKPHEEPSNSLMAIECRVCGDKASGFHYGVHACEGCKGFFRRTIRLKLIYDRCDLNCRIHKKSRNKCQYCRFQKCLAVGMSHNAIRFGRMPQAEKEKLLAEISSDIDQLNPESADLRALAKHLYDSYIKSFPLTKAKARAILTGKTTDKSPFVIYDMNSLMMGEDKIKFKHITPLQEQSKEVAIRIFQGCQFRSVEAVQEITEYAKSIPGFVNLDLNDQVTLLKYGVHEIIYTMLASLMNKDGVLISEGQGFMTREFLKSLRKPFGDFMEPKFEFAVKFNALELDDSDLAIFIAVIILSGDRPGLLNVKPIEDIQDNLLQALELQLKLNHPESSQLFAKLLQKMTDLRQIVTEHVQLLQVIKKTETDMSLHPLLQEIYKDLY

CCc1nc(N)nc(N)c1-c1ccc(Cl)cc1
inactive: [1] | [2] | [3] | [4] | [5] | [7]
active: [6] 70.2 µM | [8] 30.6 µM | [9] 69.4 µM

CC(C)(C)c1ccccc1
inactive: [3] | [4] | [5] | [6] | [7] | [8] | [9]

CCCCCCCCCCCCCCOS(=O)(=O)O
inactive: [1] | [2] | [3] | [4] | [5] | [6] | [7] | [8] | [9]

COC(=O)CCC(=O)OC
inactive: [1] | [2] | [3] | [4] | [6] | [7] | [8] | [9]

CCCC(=O)O
inactive: [1] | [2] | [3] | [4] | [5] | [6] | [7] | [8] | [9]

O=C(O)c1cccnc1
inactive: [1] | [2] | [3] | [4] | [6] | [7] | [8] | [9]

CC(C)(O)c1ccc(CNC(=O)c2cccnc2Oc2ccc(F)cc2)cc1
active: [14] 64.9 µM
not listed: [1] | [2]
inactive: all other assays above

Cn1cnc2c1c(=O)[nH]c(=O)n2C
inactive: [1] | [2] | [3] | [4] | [5] | [6] | [7] | [8] | [9]

C/C=C/c1ccc(OC)cc1
inactive: [1] | [2] | [3] | [4] | [6] | [7] | [8] | [9]

CC1(C)C(=O)NC(=O)N1CO
inactive: [1] | [2] | [3] | [4] | [5] | [6] | [7] | [8] | [9]

CS(=O)(=O)c1ccc([C@@H](C[C@H]2CCC(=O)C2)C(=O)Nc2cnccn2)cc1Cl
inactive: [1] | [2] | [4] | [6] | [8] | [9]
active: [3] 24.4 µM | [5] 2.19 µM | [7] 1.64 µM

O=C(NS(=O)(=O)/C=C/c1cccs1)c1ccc(F)cc1Br
inactive: [1] | [3] | [4] | [6] | [7] | [8] | [9]
active: [2] 51.2 µM

OCC(CO)n1cnc(-c2ccc(F)cc2)c1-c1ccnc(Oc2ccccc2)n1
active: [7] 20.1 µM
inactive: [1] | [2] | [3] | [4] | [5] | [6] | [8] | [9]

Cc1cn([C@H]2C=C[C@@H](CO)O2)c(=O)[nH]c1=O
inactive: [1] | [2] | [3] | [5] | [6] | [7] | [8] | [9]

O=[Si]=O
inactive: [1] | [2] | [4] | [6] | [7] | [8] | [9]

Cc1ccc(C(C)(C)C)c(O)c1
inactive: [1] | [2] | [3] | [4] | [6] | [7] | [8] | [9]

CC(C)c1cccc(C(C)C)c1NC(=O)NS(=O)(=O)c1cc(C(C)(C)O)co1
inactive: [3] | [4] | [5] | [6] | [7] | [8] | [9]
